Experimental findings from PubChem BioAssay AID1347088 (National Center for Advancing Translational Sciences (NCATS), 2019) are described below.

Records with an inconclusive call do not appear. Entries that show only a call come without a potency. Activity calls are given as the source filed them. The call rests on the fitted dose curve.

The experiment is described as follows: qHTS for Inhibitors of the Functional Ribonucleoprotein Complex (vRNP) of Lymphocytic Choriomeningitis Arenaviruses (LCMV): Viability assay - Alamar blue signal for LCMV Confirmatory Screen. Conditions: LCMV vRNP confirmatory screen cells; series mostly up to 53.9 µM. (In general: In qHTS, concentration-response curves come from the screen itself.)
On to `CC12C(=O)OC(=O)C1(C)C1CCC2O1` (stereo not given), for which the Potency is 8.63 µM (active).

With `CC(O)(P(=O)(O)O)P(=O)(O)O`, the Potency entry was “inactive”. The same measure, in the same setting: under `O=c1[nH]c2ccccc2n1C1CCN(CCCC(c2ccc(F)cc2)c2ccc(F)cc2)CC1` stands “inactive”.

Regarding `O=C1Cc2cc(CCN3CCN(c4nsc5ccccc45)CC3)c(Cl)cc2N1`, the Potency result was “inactive”. On the same count and under the same terms, under `Cc1ncc([N+](=O)[O-])n1CC(C)O` (stereo not given) stands “inactive”. Regarding `CN(C)c1ccc(O)c2c1C[C@H]1C[C@H]3[C@H](N(C)C)C(=O)C(C(N)=O)=C(O)[C@@]3(O)C(=O)C1=C2O`, the Potency result was “inactive”. For `CC(C)=CCC/C(C)=C/CC/C(C)=C/CC[C@]1(C)CCc2c(C)c(O)c(C)c(C)c2O1`, the viability change, negative = toxic is -1.54% [at 6 µM] (inactive). For `O=C(Nc1ccccc1)Nc1ccc(-c2ccc(C(=O)[C@H]3CCC[C@H]3C(=O)O)cc2)cc1`, the Potency entry is “inactive”. Same read-out and setting: under `Cc1cccc(-c2[nH]c(C(C)(C)C)nc2-c2ccc3c(c2)OCO3)n1` stands 4.32 µM (active). On to `N#CC(=C(\N)Sc1ccccc1N)/C(C#N)=C(/N)Sc1ccccc1N`, for which the Potency result was “inactive”.

For the molecule `CC(O)C(O)[C@H]1CNc2nc(N)[nH]c(=O)c2N1` (stereo not given in full), the Potency result is “inactive”. The same measure, in the same setting: for `CCC(c1ccc(O)cc1)C(CC)c1ccc(O)cc1` (stereo not given) the value was “inactive”; for `Cc1cc2c(C(C)C)c(O)c(O)c(C=O)c2c(O)c1-c1c(C)cc2c(C(C)C)c(O)c(O)c(C=O)c2c1O`, 27.3 µM (active). On the same count and under the same terms, under `O=C(Nc1ccc(Cl)c(Cl)c1)C1CC1` stands “inactive”; under `CCN(CC)C(=O)N[C@@H]1C=C2c3cccc4[nH]cc(c34)C[C@@H]2N(C)C1`, “inactive”; under `FC(F)(F)c1ccc(C=Cc2nc(COc3ccc(CCCCn4ccnn4)cc3)co2)cc1`, “inactive”.

With `Oc1cc(Cl)ccc1Oc1ccc(Cl)cc1Cl`, the Potency is 44.4 µM (active).

In the case of `NC(=O)N/N=C/c1ccc([N+](=O)[O-])o1`, the Potency entry was “inactive”. On the same count and under the same terms, under `O=C(Nc1ccc([N+](=O)[O-])cc1Cl)c1cc(Cl)ccc1O` stands 3.43 µM (active). Same read-out and setting: under `CO/C=C(/C(=O)OC)c1ccccc1Oc1cc(Oc2ccccc2C#N)ncn1` stands 49.8 µM (active).

Consider `C=C1CC[C@@H]2[C@](C)(CO)[C@H](O)CC[C@@]2(C)[C@@H]1/C=C/C1=CCOC1=O`, for which the Potency result is “inactive”.

`CC[C@@]1([C@@H]2O[C@@H]([C@H]3O[C@@](O)(CO)[C@H](C)C[C@H]3C)C[C@H]2C)CC[C@H]([C@]2(C)CC[C@]3(C[C@H](O)[C@@H](C)[C@@H]([C@@H](C)[C@@H](OC)[C@H](C)C(=O)O)O3)O2)O1`: the Potency is 5.95 µM (active).

In the case of `CCC[C@H](N[C@@H](C)C(=O)N1[C@@H]2CCCC[C@H]2C[C@H]1C(=O)O)C(=O)OCC`, the Potency result is “inactive”. Same read-out and setting: under `Cn1cc(-c2ccncc2)c(-c2ccc(OCc3ccc4ccccc4n3)cc2)n1` stands 38.5 µM (active); under `CCc1cncnc1N1CCN(Cc2nc3ccc(C(F)(F)F)cc3[nH]2)CC1`, 35.2 µM (active).
